For experiment [1], the target named is Glycogen synthase kinase-3 beta (Homo sapiens) (UniProt P49841). The conditions noted are these: at 1 µM.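 Also: reported values are mean percent inhibition of GSK3B.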
The target of experiment [2] is Homeodomain-interacting protein kinase 1 (Homo sapiens) (UniProt Q86Z02). The following applies: at 0.1 µM.
The target is the same in experiment [3]. The conditions noted are these: at 1 µM.
In experiment [4] the target is T1, Homeodomain-interacting protein kinase 4 (Homo sapiens) (UniProt Q8NE63).
T1 sequence (whole entry): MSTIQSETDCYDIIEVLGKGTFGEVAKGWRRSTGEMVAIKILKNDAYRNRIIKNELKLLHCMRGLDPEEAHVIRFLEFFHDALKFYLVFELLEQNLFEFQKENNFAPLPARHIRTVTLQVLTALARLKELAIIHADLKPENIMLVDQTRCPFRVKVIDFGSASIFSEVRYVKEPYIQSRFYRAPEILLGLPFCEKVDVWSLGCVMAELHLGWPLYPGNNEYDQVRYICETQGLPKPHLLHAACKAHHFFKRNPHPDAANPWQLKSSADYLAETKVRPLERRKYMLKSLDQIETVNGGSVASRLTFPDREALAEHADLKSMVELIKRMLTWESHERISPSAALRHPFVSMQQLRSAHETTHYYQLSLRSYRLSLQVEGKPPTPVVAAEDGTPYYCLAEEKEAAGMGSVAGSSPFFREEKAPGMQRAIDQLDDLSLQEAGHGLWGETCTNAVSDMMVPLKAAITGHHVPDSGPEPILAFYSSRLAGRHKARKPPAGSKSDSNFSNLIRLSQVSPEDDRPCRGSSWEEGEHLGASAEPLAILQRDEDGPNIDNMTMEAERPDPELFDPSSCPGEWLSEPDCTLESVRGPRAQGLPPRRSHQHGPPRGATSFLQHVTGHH
The following applies: at 0.1 µM.

Experiment [5] concerns the target T1, Homeodomain-interacting protein kinase 4 (Homo sapiens). The following applies: at 1 µM.
The target in experiment [6] is Mitogen-activated protein kinase 9 (Homo sapiens) (UniProt P45984). The conditions noted are these: at 0.1 µM.
For experiment [7] the target is unchanged. The conditions noted are these: at 1 µM.
In experiment [8] the target is Mitogen-activated protein kinase 1 (Homo sapiens) (UniProt P28482). The following applies: at 0.1 µM.
For experiment [9] the target is unchanged. The conditions noted are these: at 1 µM.
In experiment [10] the target is Mitogen-activated protein kinase 3 (Homo sapiens) (UniProt P27361). The following applies: at 0.1 µM.
The target is the same in experiment [11]. The conditions noted are these: at 1 µM.
Experiment [12] addresses SRSF protein kinase 3 (Homo sapiens) (UniProt Q9UPE1). The following applies: at 0.1 µM.
Experiment [13] shares this target. The following applies: at 1 µM.
Experiment [14] deals with Mitogen-activated protein kinase 14 (Homo sapiens) (UniProt Q16539). The following applies: at 0.1 µM.
Experiment [15] has the same target. The conditions noted are these: at 1 µM.
Experiment [16] concerns the target Mitogen-activated protein kinase 11 (Homo sapiens) (UniProt Q15759). The following applies: at 0.1 µM.
The target is the same in experiment [17]. The conditions noted are these: at 1 µM.
The target in experiment [18] is T2, Mitogen-activated protein kinase 13 (Homo sapiens) (UniProt O15264).
T2 sequence (whole entry): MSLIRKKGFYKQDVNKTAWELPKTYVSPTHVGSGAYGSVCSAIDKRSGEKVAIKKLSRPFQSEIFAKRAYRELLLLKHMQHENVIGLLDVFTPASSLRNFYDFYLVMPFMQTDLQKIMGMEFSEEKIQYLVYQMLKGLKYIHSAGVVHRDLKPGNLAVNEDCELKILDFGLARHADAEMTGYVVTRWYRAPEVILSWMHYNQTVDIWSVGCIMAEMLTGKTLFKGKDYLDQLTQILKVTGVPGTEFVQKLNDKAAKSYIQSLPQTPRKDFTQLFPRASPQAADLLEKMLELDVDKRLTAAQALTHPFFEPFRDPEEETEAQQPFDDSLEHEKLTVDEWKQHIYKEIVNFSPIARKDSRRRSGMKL
The conditions noted are these: at 0.1 µM.

The target of experiment [19] is T2, Mitogen-activated protein kinase 13 (Homo sapiens). The following applies: at 1 µM.
The target of experiment [20] is T3, Mitogen-activated protein kinase 12 (Homo sapiens) (UniProt P53778).
T3 sequence (whole entry): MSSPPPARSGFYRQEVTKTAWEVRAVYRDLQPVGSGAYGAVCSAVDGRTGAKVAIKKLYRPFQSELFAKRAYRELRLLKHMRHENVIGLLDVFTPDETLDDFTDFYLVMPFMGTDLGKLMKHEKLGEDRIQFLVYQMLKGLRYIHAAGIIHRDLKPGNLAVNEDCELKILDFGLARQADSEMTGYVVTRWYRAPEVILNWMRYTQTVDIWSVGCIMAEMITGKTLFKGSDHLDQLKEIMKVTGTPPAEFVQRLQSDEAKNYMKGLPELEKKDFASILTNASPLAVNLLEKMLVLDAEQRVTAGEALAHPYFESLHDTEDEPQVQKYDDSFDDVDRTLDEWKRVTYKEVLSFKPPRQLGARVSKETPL
The following applies: at 0.1 µM.

Molecules are shown by their SMILES.

Chain of Homeodomain-interacting protein kinase 1 (Homo sapiens) (Q86Z02 whole entry, looked up): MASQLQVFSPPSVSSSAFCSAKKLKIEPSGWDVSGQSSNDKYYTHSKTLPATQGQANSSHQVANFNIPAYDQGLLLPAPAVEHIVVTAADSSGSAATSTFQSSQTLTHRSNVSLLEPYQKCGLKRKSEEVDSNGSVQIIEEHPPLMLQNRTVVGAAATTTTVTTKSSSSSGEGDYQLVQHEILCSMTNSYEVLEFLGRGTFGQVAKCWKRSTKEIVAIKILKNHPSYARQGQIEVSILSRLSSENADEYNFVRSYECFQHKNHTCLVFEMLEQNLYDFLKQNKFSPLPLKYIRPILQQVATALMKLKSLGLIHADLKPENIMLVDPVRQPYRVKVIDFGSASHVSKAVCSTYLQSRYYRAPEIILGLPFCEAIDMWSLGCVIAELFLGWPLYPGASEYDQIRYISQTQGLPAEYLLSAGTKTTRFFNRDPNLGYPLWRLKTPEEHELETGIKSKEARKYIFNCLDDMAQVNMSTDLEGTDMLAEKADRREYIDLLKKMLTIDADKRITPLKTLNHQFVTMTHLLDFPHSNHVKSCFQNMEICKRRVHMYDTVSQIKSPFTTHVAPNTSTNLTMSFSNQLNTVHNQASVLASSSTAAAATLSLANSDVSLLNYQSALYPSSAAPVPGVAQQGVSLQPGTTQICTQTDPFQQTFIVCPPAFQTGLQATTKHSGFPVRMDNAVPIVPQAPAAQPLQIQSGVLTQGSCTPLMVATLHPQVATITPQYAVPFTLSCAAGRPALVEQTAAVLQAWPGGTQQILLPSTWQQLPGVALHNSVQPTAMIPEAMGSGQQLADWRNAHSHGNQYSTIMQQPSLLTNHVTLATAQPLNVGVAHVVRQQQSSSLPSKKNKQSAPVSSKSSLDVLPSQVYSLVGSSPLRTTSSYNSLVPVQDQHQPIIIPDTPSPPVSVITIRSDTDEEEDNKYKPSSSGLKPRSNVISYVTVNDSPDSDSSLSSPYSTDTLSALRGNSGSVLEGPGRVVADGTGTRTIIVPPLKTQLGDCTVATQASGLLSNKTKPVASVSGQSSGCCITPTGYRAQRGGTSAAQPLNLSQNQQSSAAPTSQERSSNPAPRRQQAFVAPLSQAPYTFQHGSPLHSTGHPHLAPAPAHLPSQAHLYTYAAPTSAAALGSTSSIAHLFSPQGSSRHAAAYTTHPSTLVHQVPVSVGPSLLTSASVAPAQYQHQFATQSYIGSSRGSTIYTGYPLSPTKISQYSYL
Chain of Mitogen-activated protein kinase 11 (Homo sapiens) (Q15759 whole entry): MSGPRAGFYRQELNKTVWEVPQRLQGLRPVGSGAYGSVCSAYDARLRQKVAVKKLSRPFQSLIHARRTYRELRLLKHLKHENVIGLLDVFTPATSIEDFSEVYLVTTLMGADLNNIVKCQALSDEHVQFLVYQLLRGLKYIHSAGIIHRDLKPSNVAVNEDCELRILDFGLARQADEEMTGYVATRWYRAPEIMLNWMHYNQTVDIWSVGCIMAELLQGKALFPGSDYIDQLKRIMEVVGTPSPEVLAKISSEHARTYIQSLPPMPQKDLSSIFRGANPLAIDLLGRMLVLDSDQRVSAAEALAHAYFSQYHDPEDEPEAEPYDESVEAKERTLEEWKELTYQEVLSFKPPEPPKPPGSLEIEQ
Chain of Mitogen-activated protein kinase 9 (Homo sapiens) (P45984 whole entry, looked up): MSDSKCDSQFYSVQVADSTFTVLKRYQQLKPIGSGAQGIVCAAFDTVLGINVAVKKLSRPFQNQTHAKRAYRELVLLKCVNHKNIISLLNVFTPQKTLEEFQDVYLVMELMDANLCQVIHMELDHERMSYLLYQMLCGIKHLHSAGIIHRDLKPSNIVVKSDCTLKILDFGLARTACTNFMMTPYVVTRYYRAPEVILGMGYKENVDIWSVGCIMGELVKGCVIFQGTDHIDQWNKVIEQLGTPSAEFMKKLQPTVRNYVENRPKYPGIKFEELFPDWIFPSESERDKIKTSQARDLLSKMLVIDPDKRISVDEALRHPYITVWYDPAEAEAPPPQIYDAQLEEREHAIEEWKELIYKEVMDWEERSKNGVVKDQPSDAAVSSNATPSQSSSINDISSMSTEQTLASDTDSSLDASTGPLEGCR
Chain of Glycogen synthase kinase-3 beta (Homo sapiens) (P49841 whole entry, looked up): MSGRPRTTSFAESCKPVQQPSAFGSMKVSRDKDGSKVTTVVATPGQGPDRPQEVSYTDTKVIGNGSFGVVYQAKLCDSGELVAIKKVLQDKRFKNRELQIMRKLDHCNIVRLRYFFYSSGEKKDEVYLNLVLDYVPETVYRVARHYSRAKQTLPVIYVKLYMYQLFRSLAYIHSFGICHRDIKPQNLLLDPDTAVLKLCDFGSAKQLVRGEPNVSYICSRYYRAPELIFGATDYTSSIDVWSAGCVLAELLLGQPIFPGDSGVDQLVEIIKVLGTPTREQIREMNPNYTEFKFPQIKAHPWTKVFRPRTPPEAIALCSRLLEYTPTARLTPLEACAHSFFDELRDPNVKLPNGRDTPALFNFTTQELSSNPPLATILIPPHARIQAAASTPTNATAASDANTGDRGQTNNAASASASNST
Chain of SRSF protein kinase 3 (Homo sapiens) (Q9UPE1 whole entry): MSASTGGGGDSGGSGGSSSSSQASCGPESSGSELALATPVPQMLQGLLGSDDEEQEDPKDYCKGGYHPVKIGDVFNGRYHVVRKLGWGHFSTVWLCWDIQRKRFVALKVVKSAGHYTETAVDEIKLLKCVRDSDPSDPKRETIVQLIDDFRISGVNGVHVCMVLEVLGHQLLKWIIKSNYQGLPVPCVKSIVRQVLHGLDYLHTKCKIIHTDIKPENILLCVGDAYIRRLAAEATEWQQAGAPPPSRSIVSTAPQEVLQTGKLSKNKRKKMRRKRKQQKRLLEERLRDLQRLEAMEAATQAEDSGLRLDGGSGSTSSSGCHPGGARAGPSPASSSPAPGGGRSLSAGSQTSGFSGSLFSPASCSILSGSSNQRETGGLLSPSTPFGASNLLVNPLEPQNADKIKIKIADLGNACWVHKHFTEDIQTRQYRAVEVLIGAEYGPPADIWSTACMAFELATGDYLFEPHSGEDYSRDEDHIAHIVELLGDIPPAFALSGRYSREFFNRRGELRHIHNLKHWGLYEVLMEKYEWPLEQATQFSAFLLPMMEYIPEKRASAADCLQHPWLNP
Chain of Mitogen-activated protein kinase 14 (Homo sapiens) (Q16539 whole entry): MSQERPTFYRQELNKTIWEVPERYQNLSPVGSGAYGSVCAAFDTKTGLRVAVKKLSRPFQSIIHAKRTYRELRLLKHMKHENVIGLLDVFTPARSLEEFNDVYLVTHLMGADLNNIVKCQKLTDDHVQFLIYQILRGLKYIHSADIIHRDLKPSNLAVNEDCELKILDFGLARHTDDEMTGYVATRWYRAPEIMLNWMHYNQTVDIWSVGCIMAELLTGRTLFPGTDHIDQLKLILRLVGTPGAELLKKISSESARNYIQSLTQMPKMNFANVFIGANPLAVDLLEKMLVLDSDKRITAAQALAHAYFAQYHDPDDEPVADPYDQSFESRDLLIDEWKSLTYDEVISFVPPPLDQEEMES
Chain of Mitogen-activated protein kinase 3 (Homo sapiens) (P27361 whole entry): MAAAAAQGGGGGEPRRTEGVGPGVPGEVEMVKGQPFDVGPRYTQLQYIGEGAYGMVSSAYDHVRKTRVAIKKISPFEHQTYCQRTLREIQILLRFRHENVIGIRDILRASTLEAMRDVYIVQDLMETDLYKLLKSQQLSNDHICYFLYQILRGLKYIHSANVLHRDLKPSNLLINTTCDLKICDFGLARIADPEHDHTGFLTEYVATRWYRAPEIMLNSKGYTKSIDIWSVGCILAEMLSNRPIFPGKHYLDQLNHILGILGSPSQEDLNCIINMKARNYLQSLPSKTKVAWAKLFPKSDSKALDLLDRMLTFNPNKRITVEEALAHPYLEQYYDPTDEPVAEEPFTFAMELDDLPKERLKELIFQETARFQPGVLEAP
Chain of Mitogen-activated protein kinase 1 (Homo sapiens) (P28482 whole entry): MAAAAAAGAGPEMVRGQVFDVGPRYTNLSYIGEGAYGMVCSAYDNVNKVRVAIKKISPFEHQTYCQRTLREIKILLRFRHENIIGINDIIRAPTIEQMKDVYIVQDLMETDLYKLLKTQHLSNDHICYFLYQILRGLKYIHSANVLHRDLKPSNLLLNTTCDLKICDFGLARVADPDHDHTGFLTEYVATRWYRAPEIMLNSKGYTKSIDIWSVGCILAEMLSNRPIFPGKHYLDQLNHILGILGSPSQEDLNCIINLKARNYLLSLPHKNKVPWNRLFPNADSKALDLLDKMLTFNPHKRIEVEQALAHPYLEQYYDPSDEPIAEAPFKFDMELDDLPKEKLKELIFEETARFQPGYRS

Take `COc1cc(N2CCN(C(C)C)CC2)ccc1Nc1nc(Nc2cccc(F)c2C(=O)O)c2cc[nH]c2n1`: the inhibition in experiment [1] was 6.19%; in experiment [2], 4.97%; in [3], 23.6%; in experiment [4] it was 5.89%; in [5] it was 22.7%; in [6], 26.4%. The inhibition in experiment [7] is 72.5%; in [8], 5.18%; in experiment [9], 6.34%; in [10], 5.83%; in [11], 5.94%; in [12], -1.11%. Moreover, the inhibition in experiment [13] was determined as 3.96%; in experiment [14] it was 6.33%; in experiment [15], 9.12%; in experiment [16] it was 3.15%; in experiment [17], 5.38%; in experiment [18], 4.97%. Besides, the inhibition in [19] was found to be 4.09%; in [20], 0.95%.

For `Cc1ccc(-c2cc3c(NC(=O)C4CC4)ncnc3o2)cc1`, the inhibition in experiment [1] was 38.2%; in experiment [2] it was 1.63%; in experiment [3] it was 9.22%; in experiment [4], 1.44%; in experiment [5], 7.28%; in experiment [6], 0.97%. In addition, the inhibition is 5.49% in experiment [7]; 2.94% in experiment [8]; 4.73% in [9]; 3% in experiment [10]; 1.29% in [11]; 0.82% in experiment [12]. Also, the inhibition in [13] came to 0.53%; in [14] it was 3.56%; in [15], 6.38%; in [16], 1.17%; in experiment [17], 7.45%; in experiment [18], 5.13%. The inhibition in experiment [19] turned out to be 4.2%; in [20] it was 1.34%.

`NS(=O)(=O)c1ccc(N/N=C2\C(=O)Nc3cccc(CCc4ccncc4)c32)cc1`: the inhibition in experiment [1] is 56.4%; in experiment [2], -0.6%; in experiment [3], 2.62%; in experiment [4], 0.72%; in experiment [5], 1.64%; in [6], -0.3%. Further, the inhibition in [7] is 1.61%; in experiment [8] it was 0.92%; in experiment [9], 0.88%; in experiment [10] it was -0.55%; in experiment [11], -1.26%; in experiment [12], -1.55%. In addition, the inhibition in experiment [13] was -0.36%; in experiment [14], 1.13%; in [15], 0.21%; in experiment [16] it was 1.91%; in [17], 3.6%; in experiment [18] it was 0.17%. Also, the inhibition is -0.27% in experiment [19] and 0.4% in experiment [20].

In the case of `FC(F)(F)CNc1nccc(-c2cnn3ncccc23)n1`, the inhibition was 6.02% in [1]; 0.25% in [2]; 10.2% in experiment [3]; -0.95% in experiment [4]; 3.01% in experiment [5]; 2.29% in experiment [6]. In addition, the inhibition in [7] is 4.42%; in experiment [8], 3.24%; in experiment [9], 5.24%; in experiment [10], 1.95%; in experiment [11], 2.69%; in [12], -4.16%. In addition, the inhibition in experiment [13] was -0.66%; in experiment [14] it was 6.27%; in [15], 5.78%; in experiment [16], 3.94%; in [17] it was 6.08%; in [18], 2.13%. For the same compound, the inhibition in experiment [19] turned out to be 2.49%; in experiment [20], 1.83%.

Consider `CNC(=O)c1sc(-n2cnc3cc(OC)c(OC)cc32)cc1OCc1ccccc1C(F)(F)F`, for which the inhibition in [1] was 3.56%; in [2] it was -0.45%; in experiment [3], -1.76%; in experiment [4], 1.98%; in experiment [5], 7.08%; in [6] it was 2.65%. In addition, the inhibition in experiment [7] is 4.22%; in experiment [8] it was 5.45%; in experiment [9], 6.09%; in experiment [10] it was 3.11%; in experiment [11] it was 3.4%; in experiment [12] it was -2.11%. For the same compound, the inhibition in experiment [13] is -0.26%; in [14], 5.47%; in [15], 5.08%; in [16] it was 4.76%; in experiment [17], 4.92%; in [18], 3.34%. Moreover, the inhibition is 1.88% in experiment [19] and 1.92% in experiment [20].

On to `CC1=C(C(=O)Nc2ccc3[nH]nc(C)c3c2)C(c2ccc(C(F)(F)F)cc2)CC(=O)N1` (stereo not given), for which the inhibition was found to be 10.3% in experiment [1]; 3.11% in [2]; 7.43% in experiment [3]; 3.59% in experiment [4]; 7.18% in [5]; 2.4% in experiment [6]. In addition, the inhibition in experiment [7] stood at 3.81%; in [8] it was 6.06%; in [9], 35.1%; in [10] it was 3.88%; in experiment [11], 19.7%; in [12], 1.18%. The inhibition in [13] is -0.95%; in experiment [14], 1.31%; in [15] it was 5.28%; in experiment [16], -0.15%; in experiment [17], 0.38%; in [18], 1.19%. Besides, the inhibition in experiment [19] was 6.03%; in experiment [20], -4.7%.

Values taken from ChEMBL document CHEMBL1961873, “Compounds: GSK PKIS; Assays: Nanosyn kinase panel” (2012).
